D1 antag – human D1 dopamine receptor antagonism; P21728; HEK293 TREx D1 cells, calcium flux, dopamine EC80; stronger effect = lower value; activity change, negative = inhibition, % at 10 µM; 360,000 compounds, 3.2% hits; AID 504652; in the data active means activity change below about -30%
Target sequence (P21728 whole entry, looked up): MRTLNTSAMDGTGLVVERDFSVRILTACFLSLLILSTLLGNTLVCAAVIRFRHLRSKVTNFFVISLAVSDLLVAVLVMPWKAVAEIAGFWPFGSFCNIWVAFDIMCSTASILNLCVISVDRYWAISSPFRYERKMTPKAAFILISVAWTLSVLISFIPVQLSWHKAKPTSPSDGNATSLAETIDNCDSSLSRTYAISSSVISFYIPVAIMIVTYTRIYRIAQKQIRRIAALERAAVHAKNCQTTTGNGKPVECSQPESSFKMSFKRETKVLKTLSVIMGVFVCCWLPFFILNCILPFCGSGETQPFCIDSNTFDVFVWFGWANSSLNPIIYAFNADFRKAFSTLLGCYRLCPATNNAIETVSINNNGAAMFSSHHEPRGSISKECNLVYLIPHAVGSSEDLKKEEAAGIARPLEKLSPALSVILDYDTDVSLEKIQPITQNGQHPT
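Using tetracycline-induced force-coupled D1 Hek293 cells and a calcium dye, signals were followed for 180 s after compound, then for 180 s after EC80 dopamine, to detect inhibitors.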
TRHR PAM – allosteric enhancers of human TRH receptor; 360,000 compounds, 0.66% hits; AID 493056; enhancement, % at 2 µM; TRHR cells, fluo-8 calcium fluorescence, EC20 TRH enhancement; P34981; in the data active means enhancement above about 30%
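TRHR-expressing cells loaded with fluo-8 calcium dye were read kinetically (ex 480/em 530) during compound addition, then stimulated with an EC20 of TRH (10 nM final). Enhancement of the Gq-mediated intracellular calcium response was scored.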
D1 potentiator – human D1 dopamine receptor positive modulation. potentiation, % at 10 µM. P21728. 360,000 compounds, 0.036% hits. HEK293 TREx D1 cells, calcium flux, dopamine EC20 potentiation; in the data active means potentiation above about 30%
D1 ag – activates the human D1 dopamine receptor. AID 504660. HEK293 T-REx D1 cells, calcium flux, agonist mode. 360,000 compounds, 1% hits. P21728. activation, % at 2 µM
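Inducible HEK293 T-REx D1 cells, force-coupled to calcium signalling, were plated at 4000 cells/well with tetracycline and held overnight at 30 C. After no-wash calcium dye loading, compound-evoked calcium rise over 180 s flagged agonists.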
TRHR agonist – activates the human TRH receptor | P34981 | TRHR cells, calcium flux fluo-8, FDSS agonist mode | activation, % at 2 µM | 360,000 compounds, 0.18% hits | AID 493084
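Fluo-8-loaded TRHR cells; 10 s baseline, compound added, kinetic Ca2+ fluorescence read 1/s, agonist mode.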
Numbers stand for hits; – = inactive; · = no result given; ! = not active in a repeat. In the library only some 4.6% were active in any assay of this set; here they are far more common. Unless noted, no stated cut-off is given here; in the data, active means activation above about 30%; inactive means the rest.

SMILES	D1 antag	TRHR PAM	D1 potentiator	D1 ag	TRHR agonist
Cc1cccc(C(=O)N2CCc3cc(-c4nc(NC(=O)CN5CCCC5)sc4C)ccc32)c1	–	–	–	–	–
COc1cccc(NC(=O)Cn2nc3c4ccccc4n(Cc4cccc(F)c4)cc-3c2=O)c1	–	–	–	–	–
C=CCSc1nnc(-c2cc3c(-c4ccccc4)nn(C)c3s2)n1C	-46	–	–	–	–
O=C(CCC1N=C2c3ccccc3N=C(SCc3ccccc3Cl)N2C1=O)N1CCN(c2ccccc2)CC1 (centres undefined)	–	–	–	–	–
O=C(/C=C/c1ccccc1O)c1ccc(Cl)cc1	–	–	–	–	–
O=S(=O)(c1ccc2ccccc2c1)n1nc(-c2ccco2)nc1NCc1ccc(F)cc1	–	–	–	–	–
CN(C)c1ccc(NS(=O)(=O)c2ccc(-c3csnn3)cc2)cc1	–	–	–	30	–
Cn1c(C(=O)NCc2cccc(F)c2)cc2cc(S(=O)(=O)N3CCCCC3)ccc21	-53.7	–	–	–	–
O=C(NCc1ccccc1F)C(=O)NCC(c1cccs1)S(=O)(=O)c1cccs1 (centres undefined)	·	–	–	–	–
NC(=O)CCN1CCN(CCOC2Cc3cc(Cl)ccc3Sc3ccccc32)CC1 (centres undefined)	–	–	–	–	–
Cc1ccc2nc(CCl)[n+]([O-])c(-c3ccccc3)c2c1	-38	–	–	–	–
COc1cccc2c1cc1c(=O)n(CC(=O)N3CCN(c4cccc(C)c4)C(C)C3)nc(C)n12 (centres undefined)	–	–	–	–	–
CCc1sc(C(=O)Nc2ncccc2C)cc1C	–	30	–	–	–
Cc1ccc(C(C)C)c(OCCSc2nc(-c3ccccc3F)nc3cc(=O)[nH]n23)c1	–	–	–	37.6	–
COc1ccc(S(=O)(=O)N(CCc2ccccc2)CC(=O)Nc2cc(C)cc(C)c2)cc1OC	-36	–	–	–	–
CCc1nnc(NC(=O)Cc2ccc(S(=O)(=O)N3CCCCC3)cc2)s1	-32	–	·	–	–
O=c1[nH]ncc2c3ccccc3n(Cc3cccc(Cl)c3)c12	–	–	–	52	–
COC(=O)c1ccc(COC(=O)CCc2nc(-c3ccccc3)c(-c3ccccc3)o2)cc1	–	–	–	30	–
COC(=O)c1sc(=S)n(-c2cccc(Cl)c2)c1N	-34	–	–	–	–
O=C(Nc1ccccc1)c1cnc[nH]1	–	–	–	–	–
C[C@H](NC(=O)c1nc[nH]c1C(=O)NCCCCCNC(=O)OC(C)(C)C)C(=O)OCc1ccccc1	-39.1	–	–	–	–
N#Cc1cccc(NC(=O)C2CCN(c3cnccn3)CC2)c1	–	–	–	–	–
O=c1c(O)c(-c2cccs2)oc2ccc(Cl)cc12	–	77	–	385	168
COc1cc(/C=C(\C#N)c2nc3ccccc3[nH]2)cc(OC)c1O	–	–	–	109	65
CCN1CCN(c2ccc(S(=O)(=O)N3CCCCC3)cc2NC(=O)Cc2ccc(Cl)c(Cl)c2)CC1	-55	–	–	101	–
SMILES	D1 antag	TRHR PAM	D1 potentiator	D1 ag	TRHR agonist
COc1ccc(-c2nn(C)c3sc(C(=O)N4CCN(c5ccccc5F)CC4)cc23)cc1OC	–	–	–	–	–
Cn1ccnc1SCC(=O)Nc1cccc2ccccc12	-34	–	–	–	–
COc1ccccc1NC(=O)N1CCN(c2cc(-c3ccccc3)nc3ncnn23)CC1	-54.4	–	–	–	–
COc1ccc2c(c1)nc(SCC(=O)c1cccs1)n2C	-36	–	–	–	–
CCCC(=O)N(c1ccc2oc3c(c2c1)CCCC3)S(=O)(=O)c1cc(C)ccc1C	-46	–	–	–	–
Cc1ccc(C)c(OCCC(=O)OCC(=O)N2CCN(S(=O)(=O)c3ccc(Cl)cc3)CC2)c1	–	–	–	–	–
Cc1ccc(SCc2c(C(=O)N/N=C/c3ccccc3)nnn2-c2nonc2N)cc1	–	–	–	–	–
N/C(=N\OC(=O)c1ccncc1)c1cccc([N+](=O)[O-])c1	–	32	–	–	–
CCOC(=O)c1cc(-c2ccccc2)n(-c2cccc(C(=O)N(C)c3ccc(C)cc3)c2)c1C	–	–	–	–	–
Cc1c(-c2nsc(NC(=O)c3ccc(Cl)cc3)n2)nnn1-c1ccc(C(C)C)cc1	–	–	–	–	–
COc1ccccc1NC(=O)Cc1c(C(=O)O)[nH]c2ccc(Cl)cc12	–	–	–	30.9	–
COc1cc(Cn2ncc3c4sc(C)cc4n(C)c3c2=O)cc(OC)c1	–	–	–	–	–
O=C(NCCS(=O)(=O)N1CCN(c2ccc(F)cc2)CC1)C(c1ccccc1)c1ccccc1	–	–	–	–	–
CN(C(=O)c1ccc(S(=O)(=O)N2CCCC2)cc1)C1CCCCC1	–	–	–	–	–
CCc1ccc(-c2cc(C)no2)cc1S(=O)(=O)N1CCCN(Cc2ccc(F)cc2)C1	-31	–	–	–	–
O=C(Cn1c(-c2cccs2)cc2cc(Cl)ccc21)N1CCN(c2ccccc2F)CC1	–	–	–	–	–
Cc1nn(-c2cc(C(F)(F)F)ccc2Cl)c2nc(C(Cl)(Cl)Cl)[nH]c(=O)c12	-38	–	–	–	–
CC(=O)N1CCCc2ccc(NS(=O)(=O)c3ccc(C)cc3)cc21	–	–	–	–	–
COc1ccc(N2CC(NC(=O)c3ccc(S(=O)(=O)N4CCOCC4)cc3)CC2=O)cc1OC (centres undefined)	·	–	–	–	–
CC(C)c1ccc(NC(=O)c2cc3sc(Cl)cc3n2C)cc1	–	–	–	–	–
COc1cc(-c2noc(-c3cc(C(C)C)[nH]n3)n2)cc(OC)c1OC	–	–	–	–	–
O=C(NCc1ccccc1)C1CCCN(S(=O)(=O)c2ccc(F)cc2)C1 (centres undefined)	–	36.0	–	–	–
CCn1c(Cc2ccc(OC)cc2)nnc1SCC(=O)Nc1nc2ccccc2s1	-31	–	–	–	–
Cc1ccc(-n2ncc3c(NCCc4ccccc4)ncnc32)cc1C	-59	–	–	–	–
COc1ccc(Cl)cc1NC(=O)CNc1ccccc1N1CCOCC1	-35	–	–	–	–
SMILES	D1 antag	TRHR PAM	D1 potentiator	D1 ag	TRHR agonist
CC1=C(C(=O)Nc2cccc(C(F)(F)F)c2)C2(CCN(C(C)C)CC2)OC1=O	–	–	–	–	–
CCC1CN(C(=O)N2CCC(C(=O)NCc3cccc(C)c3)CC2)c2ccccc2O1 (centres undefined)	-31.9	–	–	–	–
COc1cccc(/C=N/Nc2nc(N3CCCC3)nc(N3CCCC3)n2)c1O	–	–	–	–	–
O=C(Nc1cccc(Cl)c1)c1ccc2c(c1)CCN2S(=O)(=O)c1ccccc1	–	–	–	–	–
CCCCNC(=O)CCCCC(=O)N/N=C/c1cccc(Cl)c1	–	31	–	–	–
CCN(CC)c1ccc(/C=C/c2cc(-c3ccccc3)c3ccccc3n2)cc1	-57	–	–	325	89

Screening results (PubChem BioAssay)
